# An excerpt weighted towards active compounds, which were near 9.5% of everything screened.
# NS1 inh = influenza NS1 inhibition; hit rate 0.4% among 270,000; Potency, µM (doses to about 46.1 µM), without a hit: at the top dose activity, positive = more growth; also: potency is read from the fitted curve at half-maximal effect; actives are rising curves; nearly all actives have a fitted effect of over 50% in size
#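 OD600 was taken as the measure of yeast growth restored by compound in an NS1-expressing S. cerevisiae strain. Cells had been washed out of glucose medium and diluted 1:100 into galactose -URA medium, pH 6.0.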
# Pf growth 96h = P. falciparum growth inhibition at 96 hours | P. falciparum luciferase reporter growth, 96 h | hit rate 6.9% among 320,000 | AID 504834 | Potency, µM (top dose mostly 28.7 µM), without a hit: at the top dose activity change, negative = inhibition, hits mostly inhibitors; active = well fitted inhibition curve with a large enough effect; inconclusive = small, poorly fitted or top-dose-only effect, or another doubt; inactive = no such curve, though single readings can be large or run the other way; also: potency is read from the fitted curve at half-maximal effect; % is scaled to controls: 0 for no effect and ±100 for the full control effect
#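 Erythrocytes infected with luciferase-expressing P. falciparum were dispensed at 2% hematocrit and 0.05% parasitemia (final), then incubated with compounds 96 hours at 37 C in 5% CO2. Luminescence after detection reagent addition reported growth.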
# RE007 growth inh = less growth of the S. pombe RE007 Vpr strain | S. pombe RE007 Vpr strain, BacTiter-Glo ATP luminescence, 24 h | Potency, µM (top dose mostly 92.2 µM), without a hit: top-dose activity change, negative = less growth, actives largely listed as inhibitors | hit rate 0.21% among 360,000 | AID 651644; active = well fitted falling curve with a large enough effect; inconclusive = small, poorly fitted or top-dose-only effect; inactive = no such curve, though single readings can be large or run the other way; also: potency is read from the fitted curve at half-maximal effect; % is scaled to controls: 0 for no effect and ±100 for the full control effect; nearly all actives have a fitted effect of over 50% in size
#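 Fission yeast strain RE007, carrying one chromosomally integrated HIV-1 vpr copy, was seeded at OD 0.01 in PMG+AL medium with 23 nL pinned compound. After 24 h at 30 °C and 99% humidity, viability was read by BacTiter-Glo luminescence.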
# Pf growth 48h = inhibits P. falciparum growth in the first generation, 48 h. P. falciparum luciferase growth in erythrocytes, 48 h. Potency, µM (titrated, usually from 28.7 µM), inactives show top-dose activity change, negative = inhibition, hits mostly inhibitors. hit rate 5.9% among 310,000; active = well fitted inhibition curve with a large enough effect; inconclusive = small, poorly fitted or top-dose-only effect, or another doubt; inactive = no such curve, though single readings can be large or run the other way; also: potency is read from the fitted curve at half-maximal effect; % is scaled to controls: 0 for no effect and ±100 for the full control effect
#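 Read-out is firefly luciferase luminescence from an integrated reporter in P. falciparum, so falling signal marks reduced parasite growth. Infected erythrocytes were at 2% hematocrit and 0.1% parasitemia (final) in Albumax-supplemented RPMI 1640.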
# SARS PLpro yeast-1 = blocks SARS-CoV papain-like protease in a yeast assay; S. cerevisiae expressing SARS-CoV PLpro, growth rescue; Potency, µM (series often up to 32.9 µM), inactives show top-dose activity, positive = growth rescue, most hits filed as activators; hit rate 0.19% among 330,000; also: potency is read from the fitted curve at half-maximal effect; 0% is about no effect; nearly all actives have a fitted effect of over 55% in size
# SARS PLpro yeast-2 = Validates SARS-CoV PLpro inhibitor hits in yeast. shares compounds with SARS PLpro yeast-1. yeast expressing SARS-CoV PLpro, growth phenotype rescue. calls only. hit rate 19% among 1,000. AID 652038; call rule not given here
# The depositor's hits bear a star; i = inactive; u = inconclusive; x = no result given; + = active, no number. Unless noted, calls follow the shape of the full dose curve.
SMILES,NS1 inh,Pf growth 96h,RE007 growth inh,Pf growth 48h,SARS PLpro yeast-1,SARS PLpro yeast-2
CS[C@@H](CC(=O)O)C(=O)O,-2%,x,x,x,x,x
CCOc1ccccc1NC(=O)COC(=O)C12CC3CC(CC(O)(C3)C1)C2,x,22%,6%,57%,0%,x
Cc1ccc2c(c1)-c1nc3ccccc3cc1C2=NC1CCCCC1,4%,53%,2%,130%,u,i
CCOC(=O)C(Cc1ccccc1)C(=O)Nc1cccc(C)c1 (stereo not drawn),-18%,u,-29%,16%,22µM*,i
CCN(CC)S(=O)(=O)c1ccc(N/N=C/c2ccc(O)cc2O)nc1,11%,3.7µM*,-8%,2.3µM*,5µM*,i
CCC(=O)N(C)CCc1cc2c(c(OC)c1/C=N/NC(=O)c1ccccc1O)OCO2,19%,23%,-4%,27%,u,+
CCOC(=O)C1=C2SCC(=O)N2C(N)=C(C#N)C1,11%,13%,-7%,16%,u,i
COc1nnc(-c2ccc(C)c(S(=O)(=O)NCC3CCCO3)c2)c2ccccc12 (stereo not drawn),-7%,-5%,-2%,u,3%,x
Cn1c(SCC(=O)Nc2nccs2)nnc1-c1ccncc1,1%,15%,14%,15%,4%,x
NS(=O)(=O)c1cccc(NC(=O)CCSc2ccccc2Cl)c1,0%,110%,10%,79%,u,i
C=CCn1c(COc2ccccc2)nnc1SC(C)C(=O)N/N=C/c1cc(Cl)ccc1O (stereo not drawn),-1%,x,11%,u,-5%,x
C[C@H](CO)N1C[C@H](C)[C@@H](CN(C)Cc2ccc(C(=O)O)cc2)Oc2c(NC(=O)Cc3ccccc3)cccc2C1=O,x,x,37%,x,11µM*,i
CC(Oc1ccccc1)C(=O)N1CCN=C1SCc1ccc(F)cc1 (stereo not drawn),-67%,-22%,-9%,u,-1%,x
O=C(CN1CCc2ccccc2C1)Nc1cc(S(=O)(=O)N2CCOCC2)ccc1N1CCCC1,-2%,u,1%,u,1%,x
COCCNC(=S)N1CCN(S(=O)(=O)c2ccc(Cl)s2)CC1,-2%,u,4%,u,x,i
Cc1cccn2c(=O)c3cc(C(=O)NCc4ccccc4)c(=N)n(CCCN4CCOCC4)c3nc12,x,x,3%,x,x,x
COc1ccc(S(=O)(=O)N2c3ccccc3OCC2C)cc1 (stereo not drawn),x,u,4%,u,-6%,x
CN(C)c1ncc(S(=O)(=O)c2ccccc2)c(N)n1,-4%,4%,-7%,-1%,0%,x
CCOC(=O)C1=CCCN(S(=O)(=O)c2ccc(C)cc2)C1,x,x,9%,x,x,x
O=S(=O)(Nc1ccc(O)c(Sc2nc3ccccc3s2)c1)c1ccc(F)cc1,-28%,-28%,-2%,-12%,-26%,x
CN(C)c1cc[n+](CC(=O)Nc2cc(C(F)(F)F)ccc2Cl)cc1,0%,0.83µM*,6%,1.7µM*,u,i
Cc1cccc(NC(=S)NNC(=O)COc2ccc(Cl)cc2Cl)c1,21%,184%,12%,8%,10µM*,+
C[C@@H]1CN([C@H](C)CO)C(=O)CCCn2nncc2CO[C@@H]1CN(C)C(=O)C1CC1,x,x,11%,x,x,x
Cc1ccc(S(=O)(=O)N2CCC(C(=O)OC(C)C(=O)NC3CCCCC3C)CC2)cc1C (stereo not drawn),x,u,5%,u,u,u
O=C(NCC(O)CN1CCOCC1)c1ccc([N+](=O)[O-])cc1 (stereo not drawn),6%,26%,8%,2%,9%,x
SMILES,NS1 inh,Pf growth 96h,RE007 growth inh,Pf growth 48h,SARS PLpro yeast-1,SARS PLpro yeast-2
COc1ccc(S(=O)(=O)N2CCOC2CNC(=O)C(=O)NCc2ccccc2Cl)cc1 (stereo not drawn),-16%,u,-16%,-29%,3%,x
C=C(C)CN(CC#N)CC(=C)C,-1%,x,x,x,x,x
CCn1c(SCC(=O)N(C)c2ccccc2)nc2c([nH]c3ccccc32)c1=O,18%,u,-19%,u,10%,x
O=C(Cn1cnc2c(oc3ccccc32)c1=O)NCc1ccccc1,7%,60%,6%,26%,-3%,x
Cc1cc(-c2nn(-c3ccccc3F)cc2CN2CCCC(C(N)=O)C2)c(C)s1 (stereo not drawn),-1%,u,-5%,u,0%,x
CC[n+]1c(/C=C(/C)SC)sc2ccccc21,6%,u,-24%,1.7µM*,3.5µM*,i
COC(=O)c1ccc([N+](=O)[O-])c(CS(=O)(=O)c2ccc(Cl)cc2)c1,2%,12%,-7%,-16%,1%,x
CC1=CC(C)C(=O)N(C)C(C)=C1 (stereo not drawn),x,x,-20%,x,x,x
Cc1ccccc1S(=O)(=O)Cc1ccc(C(=O)NCCCN2CCN(C)CC2)o1,6%,110%,9%,u,u,i
O=S(=O)(CCN1C=CC(C(F)(F)F)=NCC1)c1ccc(Cl)cc1Cl,4%,8%,-15%,-15%,-1%,x
COc1ccc(C(=O)N/N=C/c2sc3ccccc3c2O)cc1,-25%,u,u,u,2.8µM*,i
COc1ccc(NS(=O)(=O)c2cc(C(=O)N3CCN(C(C)=O)CC3)ccc2Cl)cc1,x,u,7%,13%,3%,x
Cc1nc2ccc(NS(=O)(=O)c3ccc4c(c3)OCCO4)cc2s1,-20%,x,25%,-17%,-2%,x
COc1ccc(N2CCN(C3CCCN(C(=O)C4=C(C)OCCO4)C3)CC2)cc1 (stereo not drawn),5%,-20%,-6%,5%,u,i
CCOc1ccccc1CNC(=O)CCNC(=O)Cn1ccc2ccccc2c1=O,3%,4%,-7%,11%,u,i
CC(C)NC(=O)CN1C(=O)NC(CCc2ccccc2)C1=O (stereo not drawn),14%,u,0%,3%,3.5µM*,i
CCN(CC)c1ccc(/C=N/NC(=O)CCC(=O)NCc2ccccc2)c(O)c1,-2%,u,11%,13µM*,4µM*,i
Cc1[nH]c(=S)sc1Cc1ccc(Cl)c(Cl)c1,11%,30%,x,13%,u,+
Cc1ccc(C)c(N2CCN(C(=O)C3CCCN(S(=O)(=O)c4c(C)[nH]c(=O)[nH]c4=O)C3)CC2)c1 (stereo not drawn),-1%,0%,-2%,x,10µM*,i
CCOc1ccc(-n2c(O)c(/C=N/NC(=O)C3COc4ccccc4O3)c3ccccc3c2=O)cc1 (stereo not drawn),u,69%,-8%,14%,11µM*,u
CNC(=O)NC1CCCc2ccccc21 (stereo not drawn),7%,19%,9%,22%,u,i
Cc1ccc(-n2nc3c(N4CCC(C(=O)NCc5ccc(C)o5)CC4)nnc(C)c3c2C)cc1,9%,10µM*,-13%,u,u,i
COc1cccc(Oc2ccc3nnc(C(F)(F)F)n3n2)c1,x,57%,3%,382%,-5%,x
CC(C)=CCCC(C)=CCN1C(=O)CN(C)C1=O,x,x,2%,x,x,x

# Compound activity from PubChem BioAssay.
